G9a block = blocks human histone lysine methyltransferase G9a. AID 504332. actives 8.8% (n = 350,000). Potency, µM (titrated, usually from 102 µM), without a hit: top-dose activity, negative = inhibition, hits mostly inhibitors. G9a H3K9 monomethylation, AlphaScreen, 2 h; note: % is set by controls: 0 for no effect and ±100 for the full control effect; nearly all actives have a fitted effect of over 75% in size
Target sequence (Q96KQ7 913-1193 limits assumed): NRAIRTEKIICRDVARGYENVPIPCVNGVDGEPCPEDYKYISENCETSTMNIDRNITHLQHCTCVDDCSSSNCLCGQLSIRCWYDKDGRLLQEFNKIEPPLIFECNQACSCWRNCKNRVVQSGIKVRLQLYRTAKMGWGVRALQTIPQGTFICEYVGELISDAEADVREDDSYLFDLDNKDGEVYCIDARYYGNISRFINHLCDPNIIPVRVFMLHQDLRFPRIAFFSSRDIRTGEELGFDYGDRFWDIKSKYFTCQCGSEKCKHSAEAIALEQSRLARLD
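Step 1: enzyme (final 20 nM) with compound, 15 min RT. Step 2: substrate peptide 500 nM and SAM 20 uM, 2 h RT. Step 3: anti-H3K9me1 antibody and AlphaScreen beads, 10 min, then plate read.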
Sfp inh = blocks B. subtilis Sfp PPTase activity. Potency, µM, without a hit: largest response in the series, negative = inhibition, most hits filed as inhibitors. AID 1490. Q9F4F7. Biochemical Sfp PPTase activity, qHTS. actives 3.5% (n = 310,000);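 note: the enzyme is Sfp with the accession as filed and its product quenches rhodamine fluorescence; 0% = enzyme reaction without inhibitor and -100% = no enzyme wells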
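Step 1, compound plus 15 nM Sfp-PPTase, 15 min, room temperature. Step 2, add rhodamine-CoA (5 uM) and BHQ-2-YbbR (12.5 uM). Step 3, read 525/598 nm fluorescence at 0 and 30 min.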
BAZ2B block = inhibitors of human BAZ2B bromodomain; Q9UIF8; AlphaScreen BAZ2B-H3K14Ac peptide displacement; Potency, µM (top dose mostly 114 µM), for the others: at the highest dose activity change, negative = inhibition, actives largely listed as inhibitors; actives 4.4% (n = 360,000); AID 504333; note: % is set by controls: 0 for no effect and ±100 for the full control effect; nearly all actives have a fitted effect of over 60% in size
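BAZ2B 50 nM plus b-H3(5-23)K14Ac 50 nM, PBS pH 7.4/0.01% Tween-20, 30 min RT; compound added (max 110 uM), 30 min RT; streptavidin donor/Ni-chelate acceptor beads 10 ug/mL final, 20 min dark; AlphaScreen read.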
HP1b binding inh = HP1-beta chromodomain-methylated histone interaction inhibition; P83916; AlphaScreen HP1-beta / biotin-H3K9me3 peptide binding; Potency, µM (highest dose often 114 µM), without a hit: top-dose activity change, negative = inhibition, actives largely listed as inhibitors; actives 0.56% (n = 390,000); AID 540317; note: nearly all actives have a fitted effect of over 70% in size
Target sequence (P83916 whole entry, looked up): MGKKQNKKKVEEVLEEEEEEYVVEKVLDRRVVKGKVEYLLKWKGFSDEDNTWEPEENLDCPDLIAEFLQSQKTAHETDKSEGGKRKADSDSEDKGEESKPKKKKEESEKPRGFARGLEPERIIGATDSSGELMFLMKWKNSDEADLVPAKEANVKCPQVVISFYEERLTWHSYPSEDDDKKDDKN
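Compound inhibition of the preformed complex between 50 nM HP1-beta and 50 nM biotinylated H3K9me3 peptide was read by AlphaScreen. Buffer was PBS pH 7.4 with 0.01% Tween-20. Incubations ran 30 min at room temperature, with 10 ug/mL donor/acceptor beads.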
12-LOX inh = ALOX12 (human) lipoxygenase inhibition. P18054. Potency, µM (titrated, usually from 108 µM), for inactives: at the top dose activity change, negative = inhibition, most hits filed as inhibitors. actives 1.1% (n = 580,000). purified 12hLO, xylenol orange hydroperoxide absorbance; note: % is set by controls: 0 for no effect and ±100 for the full control effect
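Purified human 12hLO at 150 nM in 25 mM Hepes, 0.01% Triton X-100, pH 7.0, preincubated 15 min at room temperature with compound. Reaction started with 40 uM arachidonic acid, 30 min at room temperature. Hydroperoxide measured by Fe-xylenol orange, 573/405 nm absorbance ratio.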
JMJD2A Tudor = blocks the human JMJD2A Tudor domain. O75164. AlphaScreen JMJD2A-Tudor / H3K4me3 peptide binding. Potency, µM (titrated, usually from 114 µM), inactives show at the highest dose activity change, negative = inhibition, hits mostly inhibitors. actives 4.4% (n = 390,000); note: % is set by controls: 0 for no effect and ±100 for the full control effect; nearly all actives have a fitted effect of over 50% in size
An asterisk follows results filed as active; ? = inconclusive; · = not tested or not shown; ! = a repeat was not active; [ ] = dose if it differs, or a comment. An excerpt weighted towards active compounds, which were near 8.7% of everything screened. Calls come from the whole dose curve; as a rule, active = well fitted curve in the direction sought with a large enough effect; inconclusive = small, poorly fitted or top-dose-only effect, or another doubt; inactive = no such curve, though single readings can be large; an effect the other way counts as inactive or inconclusive. Potency is the fitted concentration of half-maximal effect.

SMILES | G9a block | Sfp inh | BAZ2B block | HP1b binding inh | 12-LOX inh | JMJD2A Tudor
COc1cccc(/C=C2/SC(=S)N(CC(=O)Nc3nnc(C)s3)C2=O)c1 | -6% | -24% | -6% | 35% | 3% | -18%
Clc1ccc2nc(SCc3nnc(-c4ccccc4)o3)[nH]c2c1 | -6% | 9% | -7% | 37% | 4% | -8%
Cc1ccc(C(=O)NC2CCCc3ccccc32)s1 (stereo unspecified) | · | · | · | · | -4% | ·
NCc1ccc(NC(N)=O)cc1 | · | · | · | · | -35% | ·
CCC1=Nc2ccccc2NC2=C1C(=O)CCC2 | ? | 35µM* | 50µM* | 2% | ? | -38%
O=C(CCCc1c[nH]c2ccccc12)NCc1ccc(F)cc1 | · | · | · | · | -42% | ·
O=C(Nc1ccc(CN2CCCCC2)cc1)c1c(F)c(F)c(F)c(F)c1F | 25%[12.7 µM] | 13% | -16% | 4% | 6% | -9%
O=C(Nc1cccc(C(F)(F)F)c1)c1cccc(NS(=O)(=O)c2ccc(O)c(C(=O)O)c2)c1 | ? | 9% | -18% | -1% | -21% | 56µM*
CCN1C(=O)/C(=C2\C=Cc3ccccc3N2CC)SC1=S | ? | -29% | 8.9µM* | 3.2µM* | -6% | 2.8µM*
COc1ccccc1OCCOc1ccc(/C=C2\C(=N)N3N=C(S(C)(=O)=O)SC3=NC2=O)cc1 | 3%[2.33 µM] | -6% | 50µM* | -14% | ? | 22µM*
Cc1ccc(NC(=O)c2cc(N(C)C)ccc2[P+](=O)O)cc1 | 28µM* | 10% | ? | 5% | ? | ?
c1ccc(-c2nc3ncccc3[nH]2)nc1 | · | · | · | · | 102%[176 µM] | ·
N#Cc1cc2ccccc2n2nnnc12 | 50µM* | 6% | -10% | 17% | -4% | 0%
CCC(C)c1ccc(NC(=O)C2CCCCC2)cc1 (stereo unspecified) | · | · | · | · | -1% | ·
Cn1cnnc1SCC(=O)c1ccc(O)c(O)c1 | 7.1µM* | ? | ? | 18% | 1% | -8%
COc1ccc(Oc2cc(CNS(=O)(=O)N3CCCCCC3)ccn2)cc1 | · | · | · | · | -4% | ·
CC(C)Cc1nnc(NC(=O)c2cccc(S(=O)(=O)N3CCN(C)CC3)c2)s1 | 40µM* | · | 11% | 25% | -11% | -4%
CCn1nc(C(=O)OC(C)C(=O)Nc2ccccc2C)c2ccccc2c1=O (stereo unspecified) | · | · | · | · | 34% | ·
COc1ccc(C2(CNC(=O)/C=C\c3ccco3)CCCC2)cc1OC | 13µM* | 18µM* | -34% | 14% | 45µM* | -26%
c1cc2c(cc1OCCNC1CCCC1)CCC2 | 22µM* | -24% | 56µM* | · | · | ·
Nc1ccccc1O | -2%[0.501 µM] | · | -23% | 2% | · | -19%
O=C(NCc1ccc(S(=O)(=O)Nc2ccccc2Cl)s1)c1ccccc1 | 79µM* | 0% | 0% | 43% | -63% | -4%
c1cc(CNc2ccc(N3CCOCC3)cc2)ccn1 | 40µM* | 50µM* | ? | -15% | 0% | -34%
Cc1c(C(=O)NC2CCS(=O)(=O)C2)oc2ccccc12 (stereo unspecified) | 45µM* | 15% | 23% | 51% | 11% | -2%
N#Cc1ccccc1CNc1cccc(Cl)c1 | · | · | · | · | 2% | ·
SMILES | G9a block | Sfp inh | BAZ2B block | HP1b binding inh | 12-LOX inh | JMJD2A Tudor
O=C(C1=C(O)C(=O)N(CCN2CCOCC2)C1c1ccco1)c1cc2ccccc2o1 (stereo unspecified) | 32µM* | 8% | ? | 54% | -25% | -4%
CCOc1ccc(-c2nnc(SCC(=O)Nc3ccc(C)cc3Cl)o2)cc1 | ? | · | -19% | 58% | -20% | -25%
CC(C)(O)CCc1ccc(CN2CCN([C@H]3CCCC[C@@H]3O)CC2)cc1 | · | · | · | · | 10% | ·
O=C1C(N2CCN(Cc3ccc[nH]3)CC2)CCN1Cc1cccnc1 (stereo unspecified) | · | · | · | · | 137% | ·
CCc1ccc(CNC(=O)c2ncoc2-c2cccc(OC)c2)cc1 | · | · | · | · | -13% | ·
C=C(C)C[C@H]1CC=C[C@H](CC(=C)C)[N+]1(C)C | · | · | · | · | 18µM* | ·
CC(C)(C)c1ccc(OCCOc2ccc(C(C)(C)C)cc2NC=O)c(NC=O)c1 | -9%[0.501 µM] | 56µM* | -14% | 22% | 0% | -18%
CC(NCc1cccc(C#N)c1)c1cccc(Br)c1 (stereo unspecified) | · | · | · | · | -16% | ·
CCOC(=O)c1ccc(CC(=O)c2oc3cc(O)ccc3c2C)o1 | ? | ? | ? | -3% | 16µM* | ?
CC1(C)CC(Nc2ccc(Nc3ccccc3)cc2)CC(C)(C)N1 | ? | 20µM* | 35µM* | ? | ? | 45µM*
Cc1csc2nc(COC(=O)c3ccc(Cl)c([N+](=O)[O-])c3)cc(=O)n12 | -7%[59 µM] | · | 2% | -21%[57 µM] | 225% | 28µM*
Cc1cccc(NCc2n[nH]c(=S)n2-c2ccccc2)c1 | ? | ? | ? | -24% | ? | -98%
O=C(O)c1cc(C(=O)O)cc(-c2ccc(/C=c3/sc4nc5ccccc5n4c3=O)o2)c1 | 2µM* | 7.1µM* | 20µM* | 16µM* | · | 22µM*
Cc1ccc(NC(=O)Cn2nc3n(c2=O)CCCCC3)cc1 | · | · | · | · | 14% | ·
COC(=O)c1ccc(C2c3c(oc4ccc(Cl)cc4c3=O)C(=O)N2CCN2CCOCC2)cc1 (stereo unspecified) | 20µM* | -29% | -11% | 36% | 0% | -13%
Cc1cc(C)c2nc(NNC(=O)c3cc(-c4cccs4)nc4ccccc34)sc2c1 | 32µM* | -27% | ? | 36% | -12% | ?
CCOc1ccc(-n2c(=O)c3c4c(sc3n(CC(=O)NCc3ccco3)c2=O)CCC4)cc1 | -10%[2.33 µM] | -18% | 5% | 28% | 0% | -4%
CCN(CC)CCNC(=O)c1cc2c(-c3cccc(OC)c3)nn(C)c2s1 | 79µM*! | 0% | -1% | -4% | ? | -5%
C[N+](C)(C)c1ccc(/C=N/N=C/c2ccccc2)cc1 | · | · | · | · | 11µM* | ·
CSc1cccc(Nc2ccc(S(=O)(=O)N3CCOCC3)cc2[N+](=O)[O-])c1 | ? | · | ? | -14% | 2% | ?
Cc1oc(-c2cccc(Cl)c2)nc1CN1CCCC(C(=O)N2CCN(c3ccc(F)cc3)CC2)C1 (stereo unspecified) | 18µM* | · | 10µM* | ? | -3% | 40µM*
COc1cc(CCN(C(C)=O)C2C(=O)Nc3ccccc3N=C2c2ccc3c(c2)OCO3)cc(OC)c1 (stereo unspecified) | · | · | · | · | 2µM* | ·

Screening data (PubChem BioAssay)
